This passage reports Potency results from PubChem BioAssay (NCATS).

Records with an inconclusive call do not appear. The source made the active and inactive calls. Calls come from the whole dose curve; as a rule, active = well fitted inhibition curve with a large enough effect; inconclusive = small, poorly fitted or top-dose-only effect; inactive = flat fitted curve, though single readings scatter.

Common to all, as to assay: qHTS profiling for inhibitors of Plasmodium falciparum proliferation (AID 504749); note: nearly all actives have a fitted effect of over 60% in size
Details in all cases: P. falciparum in erythrocytes, SYBR Green DNA, 72 h; series mostly up to 28.7 µM
A general note: Quantitative high-throughput screening tests each substance at several concentrations.

One assay has as its system CP256. Summed up: (§1)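 Parasite proliferation within erythrocytes, 72 h exposure. Endpoint: SYBR Green I fluorescence after overnight lysis at room temperature. Controls: 0.29 uM artemisinin, DMSO.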
In another assay the test system is CP260. Summed up: as §1
The next assay has as its system CP262. Put shortly: as §1
The next assay concerns CP265. Put shortly: as §1
A further assay concerns CP266. Put shortly:
as §1

A further assay has as its system CP268. Summed up:
as §1

A further assay concerns CP269. Put shortly: as §1
Another assay deals with CP286. Summed up:
as §1

For the next assay, the system named is CP305. Put shortly: as §1
The next assay deals with CP315. Summed up:
as §1

The subject of another assay is CP325. Put shortly: as §1
In a further assay the test system is CP329. Summed up: as §1
For the next assay, the system named is CP335. Summed up: as §1
The test system of the next assay is DFO2036. Put shortly: as §1
The next assay has as its system DIV17. Put shortly:
as §1

Another assay concerns DIV30. Put shortly: as §1
In a further assay the test system is Dd2. Summed up:
as §1

In the next assay the test system is CP291. Summed up:
as §1

For a further assay, the system named is CP297. Put shortly:
as §1

The subject of the next assay is DIV14. Put shortly:
as §1
Potency is the fitted concentration of half-maximal effect.

For `CN(C)C/C=C(/c1ccc(Br)cc1)c1cccnc1`, the Potency entry with CP256, in the assay on CP260, with CP262, in the assay with CP265, with CP266 and with CP268 was “inactive” each time. Also, the Potency result in the assay on CP269, in the assay with CP286, in the assay with CP305, in the assay on CP315, in the assay on CP325 and in the assay with CP329 was “inactive” throughout. Besides, the Potency entry with CP335, in the assay on DFO2036, in the assay on DIV17 and with DIV30 was “inactive” each time. Further, in the assay with Dd2, the Potency was 12.6 µM (active).
Take `NC(=Nc1ccccc1)Nc1ccccc1`: the Potency result in the assay on CP256, in the assay with CP260, in the assay on CP262, in the assay on CP265, in the assay on CP266 and with CP268 was “inactive” throughout. The Potency result in the assay with CP269, in the assay on CP286, with CP291, with CP305, with CP315 and with CP325 was “inactive” throughout. Further, the Potency result with CP329, with CP335, in the assay on DFO2036, in the assay with DIV17 and in the assay with DIV30 was “inactive” each time.
Regarding `CCCCNc1ccc(C(=O)OCCN(C)C)cc1`, the Potency result with CP256, with CP260, in the assay on CP262, in the assay on CP265, in the assay on CP268 and in the assay with CP269 was “inactive” each time. Further, the Potency entry with CP286, with CP291, in the assay with CP297, in the assay on CP305, with CP315 and in the assay with CP335 was “inactive” throughout. The Potency result with DIV30 and in the assay on Dd2 was “inactive” each time.
As for `CCCCOCCOCCOCc1cc2c(cc1CCC)OCO2`, the Potency result in the assay with CP256, with CP260, in the assay with CP262, in the assay with CP265, in the assay on CP268 and in the assay on CP269 was “inactive” in each case. The Potency result in the assay on CP286, with CP291, in the assay with CP297, in the assay with CP305, in the assay on CP315 and in the assay with CP325 was “inactive” each time. For the same molecule, the Potency entry in the assay on CP329, in the assay with CP335, in the assay with DFO2036, in the assay on DIV14, with DIV17 and with DIV30 was “inactive” in each case. Also, the Potency result with Dd2 was “inactive”.
On to `CN1CCN(CC(=O)N2c3ccccc3C(=O)Nc3cccnc32)CC1`, for which the Potency result in the assay on CP256, with CP260, in the assay on CP262, in the assay on CP265, in the assay with CP268 and in the assay on CP269 was “inactive” throughout. Further, the Potency entry in the assay with CP286, in the assay on CP291, in the assay on CP305, in the assay on CP315, in the assay on CP325 and in the assay with CP329 was “inactive” throughout. Also, the Potency entry with CP335, with DFO2036, in the assay with DIV14, in the assay on DIV17, in the assay with DIV30 and in the assay with Dd2 was “inactive” in each case.
For `CN(C)CCOC(=O)COc1ccc(Cl)cc1`, the Potency entry in the assay with CP256, in the assay on CP260, in the assay on CP262, with CP265, in the assay on CP268 and with CP269 was “inactive” throughout. Besides, the Potency entry in the assay on CP286, in the assay with CP291, in the assay on CP297, with CP305, in the assay with CP315 and with CP329 was “inactive” throughout. In addition, the Potency entry in the assay on CP335, in the assay on DFO2036, in the assay on DIV30 and in the assay on Dd2 was “inactive” each time.
As for `CC(=O)Oc1cc(C(C)C)c(OCCN(C)C)cc1C`, the Potency entry with CP256, with CP260, in the assay with CP262, with CP265, in the assay on CP266 and in the assay with CP268 was “inactive” each time. Also, the Potency result in the assay on CP269, with CP286, in the assay on CP291, in the assay with CP297, with CP305 and in the assay with CP315 was “inactive” throughout. The Potency result with CP325, with CP329, with DFO2036, in the assay with DIV14, in the assay with DIV17 and with DIV30 was “inactive” throughout. For the same molecule, the Potency result with Dd2 is “inactive”.
Take `Cc1nc2ccccn2c(=O)c1CCN1CCC(C(=O)c2ccc(F)cc2)CC1`: the Potency entry with CP256, in the assay on CP260, with CP262, in the assay with CP265, in the assay on CP266 and in the assay with CP268 was “inactive” throughout. In addition, the Potency entry in the assay with CP269, in the assay on CP297, with CP305, in the assay with CP315, in the assay on CP325 and in the assay with CP329 was “inactive” each time. The Potency entry with DFO2036 was “inactive”. Moreover, the Potency in the assay with DIV14 was 6.75 µM (active).
Turning to `CCN(CC)CCOCCOC(=O)C1(c2ccccc2)CCCC1`, the Potency is 11.2 µM (active) in the assay with CP256; 11.2 µM (active) in the assay with CP260; 3.98 µM (active) with CP265; 15.1 µM (active) in the assay on CP268; 13.5 µM (active) in the assay on CP269; 12.6 µM (active) in the assay on CP286. For the same molecule, the Potency was 6.75 µM (active) in the assay on CP297; 13.5 µM (active) with CP305; 15.1 µM (active) in the assay on CP325; 9.53 µM (active) in the assay with CP335; 12.6 µM (active) in the assay with DFO2036; 2.39 µM (active) in the assay with DIV14. Also, the Potency in the assay on DIV17 is 3.79 µM (active); in the assay with DIV30, 7.57 µM (active); in the assay on Dd2, 2.51 µM (active). Besides, the Potency result with CP262, in the assay with CP266, in the assay on CP315 and in the assay with CP329 was “inactive” each time.
On to `Nc1nc(N)c2nc(-c3ccccc3)c(N)nc2n1`, for which the Potency result in the assay with CP256, in the assay with CP260, with CP262, with CP265, in the assay with CP266 and in the assay with CP268 was “inactive” each time. The Potency result in the assay with CP269, in the assay on CP286, in the assay with CP291, in the assay with CP297, with CP305 and in the assay with CP315 was “inactive” throughout. In addition, the Potency result in the assay on CP325, with CP329, in the assay with DFO2036, with DIV14, with DIV17 and in the assay on DIV30 was “inactive” throughout. The Potency result with Dd2 is “inactive”.
Regarding `c1cnc(N2CCN(Cc3ccc4c(c3)OCO4)CC2)nc1`, the Potency entry in the assay with CP256, with CP260, in the assay with CP262, in the assay on CP265, in the assay on CP266 and in the assay with CP268 was “inactive” throughout. The Potency result with CP269, in the assay on CP286, with CP291, in the assay with CP305, in the assay with CP315 and with CP325 was “inactive” in each case. Also, the Potency result with CP329, in the assay with CP335, in the assay on DFO2036, in the assay with DIV17, in the assay with DIV30 and in the assay with Dd2 was “inactive” in each case.
As for `CCCOc1ccccc1-c1nc2n[nH]nc2c(=O)[nH]1`, the Potency result in the assay with CP256, with CP260, in the assay on CP262, in the assay on CP265, in the assay on CP266 and in the assay with CP268 was “inactive” throughout. The Potency result in the assay on CP269, with CP286, in the assay on CP291, in the assay on CP297, in the assay on CP305 and with CP315 was “inactive” in each case. The Potency entry in the assay with CP325, with CP329, with DFO2036, in the assay with DIV14, in the assay on DIV17 and in the assay on DIV30 was “inactive” throughout. Moreover, the Potency result with Dd2 is “inactive”.
